Consider 40 compounds from PubChem BioAssay (NCI).

Each structure is given as a SMILES string. This is part of a sample that, as a whole, favours compounds with a hit. Of some 79,000 tested, about 15% had one in any assay. Active and inactive are the calls of the source. Cut-off read from the data, not from the text of the source: active = growth inhibition above about 70%; inactive = the rest.

This assay in a line: NCI Yeast Anticancer Drug Screen. Data for the cln2 rad14 strain (AID 165).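 Note: 0% = growth equal to vehicle treated cultures.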 The following applies: S. cerevisiae cln2 rad14 strain, at 50.0 µM, hits give high values. In short, it runs like this: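 Growth inhibition, relative to vehicle-treated controls, is the read-out. The test organism is a yeast strain with defined genetic alterations, cln2 rad14.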
On to `NC(=O)Nc1ccc(Cl)cc1[N+](=O)[O-]`, for which the growth inhibition is -46.5% (inactive).

Turning to `CCCCCCCCCCCCCCCCS(=O)(=O)N/N=C/c1ccccc1O`, the growth inhibition is 18.2% (inactive).

Regarding `CCCCOC(=O)c1cc2ccccc2oc1=O`, the growth inhibition is 15.7% (inactive).

Turning to `O=C1O/C(=C(/Cl)c2cccc3ccccc23)c2ccccc21`, the growth inhibition is 9.55% (inactive).

In the case of `CC1(c2ccc(Cl)cc2)NC(=O)NC1=O` (stereo not given), the growth inhibition was -29.5% (inactive).

In the case of `CCCCCCCCCC(=O)N/N=C/c1ccco1`, the growth inhibition was 44.9% (inactive).

Take `Cc1ccc(C(C)C)c(OC2OC(C(=O)O)C(O)C(O)C2O)c1` (stereo not given): the growth inhibition was -33.7% (inactive).

With `Cc1ccc(OS(=O)Nc2cccc(N)c2)cc1` (stereo not given), the growth inhibition was -22.1% (inactive).

As to `CCCCC1C(=O)N=C2C=CC=CN2C1=O` (stereo not given), the growth inhibition was 3.5% (inactive).

On to `NC(=O)NC(=O)OCCOC(=O)NC(N)=O`, for which the growth inhibition was -16.7% (inactive).

Take `CSc1nc2ncnc(N(C)C)c2[nH]1`: the growth inhibition was 2.45% (inactive).

With `Nc1ccc(C(=O)NN2C(=O)C(Cl)C2c2cc(Br)ccc2O)cc1` (stereo not given), the growth inhibition was -32.1% (inactive).

For the compound `Cc1cc(=O)c2cc(-c3ccccc3)ccc2[nH]1`, the growth inhibition was 0.05% (inactive).

As for `CCN(CC)C(=O)C1CCN(CCC(=O)Nc2ccccc2)CC1`, the growth inhibition was -16.1% (inactive).

In the case of `Cc1cc(C)c(CC(=O)NCC(=O)NN)c(C)c1`, the growth inhibition is -13.3% (inactive).

`CCC/C=C/c1cc2c(cc1O)CC[C@@H]1[C@@H]2CC[C@]2(C)[C@@H](O)CC[C@@H]12`: the growth inhibition is 35.4% (inactive).

For the compound `COc1ccccc1NC(=O)CC(C)=O`, the growth inhibition is -11.6% (inactive).

With `CO[C@@H]1[C@@H](OC2OC(C)C(OC3CC(C)(O)C(OC(=O)CC(C)C)C(C)O3)C(N(C)C)C2O)[C@@H](CC=O)C[C@@H](C)C(=O)/C=C/C2O[C@H]2C[C@@H](C)OC(=O)C[C@H]1OC(C)=O` (stereo not given in full), the growth inhibition is 8.95% (inactive).

Consider `NSC(=S)NCc1ccco1`, for which the growth inhibition is -52.1% (inactive).

Take `Cc1ccc(NC(=O)Oc2ccc(Br)cc2)c([N+](=O)[O-])c1`: the growth inhibition is 16.3% (inactive).

As for `CCOC(=O)C(CC[C@@H]1N[C@H](C(N)=O)Cc2c1[nH]c1ccccc21)C(=O)OCC`, the growth inhibition is 7.55% (inactive).

For the compound `Cn1cnc2ncnc(Nc3ccc(Cl)cc3)c21`, the growth inhibition was -24.2% (inactive).

As for `O=C1c2ccsc2C(=O)c2sc(CO)cc21`, the growth inhibition was 91.8% (active).

As to `CN(C)CC(CN(C)C)C(=O)c1ccc(OC2OC(CO)C(O)C(O)C2O)cc1` (stereo not given), the growth inhibition is 5.15% (inactive).

For `Cn1c(N)c(NC(=O)CC#N)c(=O)n(C)c1=O`, the growth inhibition is 21% (inactive).

In the case of `COc1cc(CNC(=S)CCCCCCCCCCC(C)C)ccc1O`, the growth inhibition was -26.4% (inactive).

In the case of `Cn1c2c(c(=O)c3c4[nH]c5c(c(=O)c4ccc31)CCCC5)CCCC2`, the growth inhibition is -5.65% (inactive).

Take `C1=Cc2ccccc2Nc2ccccc21`: the growth inhibition is 1.65% (inactive).

In the case of `c1ccc2c(c1)cc1n2CC2CN=NC12` (stereo not given), the growth inhibition is 12.3% (inactive).

For the compound `Cc1sc2nc3n(c(=O)c2c1C)N=C(c1ccc([N+](=O)[O-])cc1)CS3`, the growth inhibition is 24.1% (inactive).

Regarding `CC12CCC(Cl)(CC1O)C2(C)C` (stereo not given), the growth inhibition was 2.05% (inactive).

Take `COc1ccc(CC(=O)NCCc2ccc(OC)c(OC)c2OC)cc1`: the growth inhibition was 8.3% (inactive).

Consider `COc1cc2c(c3[nH]cc(C(=O)O)c(=O)c13)NC(=O)CS2`, for which the growth inhibition was -32.4% (inactive).

For `COc1ccc(-c2c3c(n(C4OC(COC(C)=O)C(OC(C)=O)C(OC(C)=O)C4OC(C)=O)c(=S)c2C#N)CCCC3)cc1` (stereo not given), the growth inhibition is 2.05% (inactive).

Take `CC(=O)OC1CC2C(C)(CCC3C2(C)CCC2(C)C4CC(C)(C)CCC4(C)CCC32C)C1C` (stereo not given): the growth inhibition was 2.75% (inactive).

`CC(=O)OC1C=CCC2C(=O)C3=C(C(=O)c4ccccc4C3=O)C(=O)C12` (stereo not given): the growth inhibition is 36.6% (inactive).

For `COc1ccc(N)cc1CO`, the growth inhibition was -17.1% (inactive).

For the compound `O=C1NC(=NC2CCCCC2)C2(CCN(CCCC3(c4ccc(F)cc4)OCCO3)CC2)N1c1ccccc1`, the growth inhibition is 5% (inactive).

`COC(=O)/C=C1\CCC2C3CC=C4C=C(N5CCCC5)CCC4(C)C3C(=O)CC12C` (stereo not given): the growth inhibition was -9.6% (inactive).

With `O=C(C[n+]1ccccc1CCCO)c1ccc(F)cc1`, the growth inhibition is 28.3% (inactive).
